Cruzain noTriton = qHTS Assay for Promiscuous and Specific Inhibitors of Cruzain (without detergent). Cruzipain (Trypanosoma cruzi), P25779. AID 1476, 2009. hit rate 2.3% among 200,000. purified cruzain, Z-FR-AMC fluorescence, no detergent. Potency, µM, most hits filed as inhibitors; further: nearly all actives have a fitted effect of over 40% in size
Target sequence (P25779 123-467 limits assumed): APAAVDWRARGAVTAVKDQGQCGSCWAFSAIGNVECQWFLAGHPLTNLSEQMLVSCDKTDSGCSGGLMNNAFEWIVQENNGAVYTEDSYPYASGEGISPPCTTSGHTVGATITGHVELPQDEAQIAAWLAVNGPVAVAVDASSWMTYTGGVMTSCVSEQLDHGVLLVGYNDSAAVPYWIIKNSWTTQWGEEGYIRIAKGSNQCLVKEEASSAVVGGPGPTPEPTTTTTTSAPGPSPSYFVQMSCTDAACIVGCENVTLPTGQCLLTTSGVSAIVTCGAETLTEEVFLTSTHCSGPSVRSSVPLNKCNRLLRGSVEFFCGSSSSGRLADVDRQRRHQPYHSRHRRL
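Detergent-free condition (0.00005% Triton X-100) in acetate buffer pH 5.5 with DTT. 1.5 nM enzyme and compound were pre-mixed 15 min, then 2 uM Z-FR-AMC substrate added; reaction progress from fluorescence change between first and third reads (60 s).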
Cruzain inh Det = qHTS Assay for Promiscuous and Specific Inhibitors of Cruzain (with detergent) | AID 1478, 2009 | hit rate 0.43% among 200,000 | purified cruzain, Z-FR-AMC fluorescence, 0.01% Triton | Cruzipain (Trypanosoma cruzi), P25779 | Potency, µM, hits mostly inhibitors; further: nearly all actives have a fitted effect of over 40% in size
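Read-out: AMC fluorescence (360 nm excitation, 450 nm emission), four reads over 2 min, first-to-third difference used. Conditions: cruzain 1.5 nM, Z-FR-AMC 2 uM, pH 5.5 acetate, 5 mM DTT, 0.01% Triton X-100.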
A number is an active result; i = inactive; ? = inconclusive. A selection: hits, their analogues and other compounds. The true share with any hit is near 2.4%. The call rests on the fitted dose curve; in most records, active means well fitted curve in the direction sought with a large enough effect; inconclusive means small, poorly fitted or top-dose-only effect, or another doubt; inactive means no such curve, though single readings can be large; an effect the other way counts as inactive or inconclusive.

SMILES	Cruzain noTriton	Cruzain inh Det
Cc1c(C(=O)NC(=S)Nc2ccc(NC(=O)c3cccs3)cc2)oc2ccccc12	12.6µM	i
COCCn1c(=O)c(-c2cn(C)c3ccccc23)nc2cnc(Oc3cccc(Cl)c3)nc21	i	i
C=CCn1c(=O)c2ccccc2n2c(SCC(=O)c3ccccc3)nnc12	16µM	i
CCOc1ccc(NC(=O)CN2C(=O)C3(SCC(=O)N3c3ccc(F)cc3)c3ccccc32)cc1 (stereo not drawn)	i	i
CC1CCc2cc(F)ccc2N1C(=O)CSc1nnc2c3cc(F)ccc3n(C)c2n1 (stereo not drawn)	i	i
CCOC(=O)c1ccc(NC(=O)c2ccc(NC(=O)c3ccccc3)cc2)cc1	i	i
N#Cc1ccc(-c2cccs2)nc1SCC(=O)Nc1cccc(C(F)(F)F)c1	20µM	i
O=C(CSc1nnc(-c2c[nH]c3ccccc23)o1)N1c2ccccc2CCc2ccccc21	?	i
COc1cccc(-c2cc3nc(-c4ccccc4)cc(N4CCC5(CC4)OCCO5)n3n2)c1	i	28µM
O=C1NC(=O)c2c1c1c3ccccc3[nH]c1c1[nH]c3ccccc3c21	8.9µM	i
c1ccc(Nc2nc(-c3ccc4c(c3)OCO4)nc3ccccc23)cc1	?	i
O=C(c1cccc(F)c1)N1CCC(c2c[nH]c3ccccc23)(c2c[nH]c3ccccc23)CC1	i	i
O=C1OCCN1C(=O)[C@H]1[C@H](c2ccccc2)C(c2ccccc2)=NN1c1ccc(Br)cc1	20µM	i
COc1ccc(CNC(=O)Cn2ccc3cc(S(=O)(=O)N4CCCCC4)ccc32)c(OC)c1	?	i
CCN(CC)CCNC(=O)C(=O)Nc1c2c(nn1-c1ccc(F)cc1)CSC2	i	i
CN1CCN(c2ncc3nc(-c4ccccc4)c(=O)n(-c4ccccc4)c3n2)CC1	?	25.1µM
O=C(CSC1=Nc2ccccc2C2=NC(Cc3ccccc3)C(=O)N12)Nc1ccccc1C(F)(F)F (stereo not drawn)	i	i
CCn1c(C)c(C)c2cc(C(=O)NCC(C)c3ccccc3)ccc21 (stereo not drawn)	i	i
O=C(CSc1nnc(-c2ccccc2)o1)c1cccc([N+](=O)[O-])c1	i	i
Cc1ccc(O)c(C(=O)c2cc(C(=O)NCCc3ccccc3)c(=O)n(CCc3ccccc3)c2)c1	25.1µM	i
O=C(CCN1C(=O)/C(=C/c2ccc3c(c2)OCO3)SC1=S)Nc1ccccc1	7.9µM	i
COC(=O)c1cc(NS(=O)(=O)c2cc(Br)cc3c2N(C(C)=O)CC3)cc(C(=O)OC)c1	i	i
COc1ccc(N(CC(O)Cn2cnc3ccccc32)S(=O)(=O)c2ccc(C)cc2)cc1 (stereo not drawn)	i	i
Cc1ccc(S(=O)(=O)c2nnn3c2nc(N2CCCC(C)C2)c2cc(Cl)ccc23)cc1C (stereo not drawn)	i	i
COc1ccc(C(=O)COC(=O)c2cccc(NC(=O)c3ccc(OC)c(OC)c3)c2)cc1	?	i
SMILES	Cruzain noTriton	Cruzain inh Det
O=[N+]([O-])c1cc([N+](=O)[O-])c2ccccc2c1	i	i
COc1ccc2nc(N/C(N)=N/C(=S)Nc3cccc(C)c3)nc(C)c2c1	?	i
CCOC(=S)SCC(=O)O	i	i
O=C(Oc1ccc2ccccc2c1)c1cncc(Br)c1	?	i
O=C(CSc1ncc2c(n1)-c1ccccc1N(Cc1ccccc1)S2(=O)=O)Nc1ccccc1	i	i
O=C(c1cc(Br)ccc1O)c1cc(Br)ccc1O	i	i
NC(=O)NC(=O)[C@H]1CCCC[C@@H]1C(=O)O	i	i
Cc1cc(C(=O)CSc2nnc(-c3ccco3)o2)c(C)n1-c1ccc2c(c1)OCCO2	10µM	i
CCN1c2ccccc2-c2nc(SCC(=O)Nc3ccc(C)c(Cl)c3)ncc2S1(=O)=O	?	i
COc1ccc(/C=N/OC/C(O)=C(\C#N)c2nc3ccccc3[nH]2)cc1OC	i	i
COc1ccc(-c2cccc(-c3cc(=O)oc4cc5c(cc34)OCO5)c2)cc1	?	i
Cc1ccc(NC(=O)Cn2c(SCc3cccc(F)c3)nc3ccncc32)c(C)c1	i	i
CCOC(=O)c1c(NC(=O)C2c3ccccc3Oc3ccccc32)sc2c1CCC(CC)C2 (stereo not drawn)	i	i
COc1ccc(Cl)cc1NC(=O)c1cc(-c2ccccc2O)n[nH]1	10µM	i
Cc1cc(O)c(NC(=S)NC(=O)c2ccc(-c3ccc(Cl)cc3)o2)cc1C	16µM	i
O=C(NCc1cn2ccsc2n1)c1c(F)cccc1Cl	20µM	i
CC1=C2C(=CO[C@H](C)[C@H]2C)C(=O)C(C(=O)O)=C1O	i	i
Cc1cc2nc(-c3ccc(SCC(=O)Nc4ccc5c(c4)OCCO5)nc3)[nH]c2cc1C	16µM	i
Cc1nn(-c2ccccc2)c(N2CCCC2)c1/C=N/O	i	i
COc1cccc(NC(=O)CSc2c(C)cnc3c2c(=O)n(C)c(=O)n3C)c1	i	i
O=C1C(NS(=O)(=O)c2cccs2)=C(N2CCN(c3cccc(Cl)c3)CC2)C(=O)c2ccccc21	12.6µM	i
O=C(CCCCCn1c(=O)c2sccc2n(CC(=O)Nc2cc(C(F)(F)F)ccc2Cl)c1=O)NCc1ccccc1Cl	16µM	i
CC(=O)c1ccc(NC(=O)C(=O)c2cn(CC(=O)N3CCCCC3)c3ccccc23)cc1	10µM	i
COc1ccc(C2CC(=O)c3cc(-c4nc(-c5cccc([N+](=O)[O-])c5)cs4)c(=O)n(-c4ccccc4)c3C2)cc1 (stereo not drawn)	i	i
CCc1cc(=O)oc2cc(C)c(CN3CCCC3)c(O)c12	i	i
SMILES	Cruzain noTriton	Cruzain inh Det
Nc1ccc2cc3ccccc3cc2c1	13µM	i
O=C(Nc1ccc2c(c1)CCC2)c1cc(S(=O)(=O)Nc2ccc(F)cc2)c(Cl)cc1Cl	20µM	i
CCOc1ccc(C(=O)Nc2cccc(OCc3cc(=O)n4cc(C)sc4n3)c2)cc1	i	i
Cc1cc(C(=O)N/N=C/c2cccc([N+](=O)[O-])c2)c(C)n1-c1ccccc1	i	i
O=C(Nc1ncc(Cc2ccc(C(F)(F)F)cc2)s1)c1ccc(-c2cccc([N+](=O)[O-])c2)o1	13µM	i
C=CCn1c(COc2ccc(F)cc2)nnc1SCC(=O)N1CC(=O)Nc2ccccc21	i	i
O=C(/C=C/c1cccs1)Nc1ccc(N2CCOCC2)c(S(=O)(=O)Nc2cc(Cl)ccc2Cl)c1	5.01µM	i
Cc1cc(NC(=O)c2ccc(Cl)c(Cl)c2)ccc1-c1cc2ccccc2oc1=O	i	i
Cc1ccc(S(=O)(=O)c2cc(OC(=O)c3ccco3)ccc2OC(=O)c2ccco2)cc1	i	i
Cc1ccc(NC(=O)CC2S/C(=N/N=C/C=C/c3ccccc3)NC2=O)cc1Cl (stereo not drawn)	5µM	i
O=c1/c(=C\c2cccn2-c2ccccc2)sc2nc3ccccc3n12	?	i
COc1ccc(Cl)cc1NC(=O)COC(=O)CC(C)(C)CC1=NS(=O)(=O)c2ccccc2N1	?	i
O=C(CSc1nc2c([nH]c3ccccc32)c(=O)n1-c1ccc(F)cc1)NC1CCCCC1	i	i
CCCCOc1ccc(C2=NC(c3ccccc3)=Nc3ccc(OC)cc3N2)cc1	i	i
COc1cccc(C(=O)NCC(=O)N/N=C/c2cccc(OC(=O)c3ccc([N+](=O)[O-])cc3)c2)c1	?	i
O=C(CN(Cc1ccccc1)S(=O)(=O)c1ccc2c(c1)OCCO2)Nc1ccc2c(c1)OCCO2	20µM	i
